Here are results for 40 compounds from PubChem BioAssay (NCI).

The panel holds about 79,000 compounds, 15% with a hit somewhere; the sample as a whole holds those more often. Activity calls are given as the source filed them. Cut-off read from the data, not from the text of the source: active = growth inhibition above about 70%; inactive = the rest.

The test is described as follows: NCI Yeast Anticancer Drug Screen. Data for the mlh1 rad18 strain (AID 175). Particulars: S. cerevisiae mlh1 rad18 strain growth inhibition; at 50.0 µM; stronger effect = higher value. Summed up:
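Inhibition values reflect reduced growth of mutant yeast versus vehicle-treated controls following compound exposure; the mutations affect DNA damage repair.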
Take `Clc1ccc(C(CI)c2ccccc2Cl)cc1` (stereo not given): the growth inhibition was 6.05% (inactive).

For the compound `O=C1NC(=O)C(c2ccc3c(c2)OCO3)N1` (stereo not given), the growth inhibition is 7.05% (inactive). To `Cc1ccc(N=C2SC(c3ccc(C)cc3)(c3ccc(C)cc3)c3ccccc32)cc1` belongs -16.1% (inactive); to `NC(=S)NNC(=O)/C(=C/c1ccc(/C=C(\NC(=O)c2ccccc2)C(=O)NNC(N)=S)cc1)NC(=O)c1ccccc1`, 31.8% (inactive). As for `CC1=CC(=O)[C@@H](O)[C@]2(C)[C@H]3[C@@]4(O)OC[C@]35[C@H]([C@@H](CO)[C@H]4O)[C@@H](OC3OC(CO)C(O)C(O)C3O)C(=O)O[C@@H]5C[C@@H]12` (stereo not given in full), the growth inhibition was -25.9% (inactive). To `O=C1CCCCC1COCC1CCCCC1=O` (stereo not given) belongs -21.4% (inactive); to `CC(=O)c1nc2ccccc2n1CC(=O)c1ccc(Cl)cc1`, -3.55% (inactive). The figure for `Cc1cc(C)c(NC(=O)Nc2ccccc2F)cc1C` is 8.85% (inactive); for `CCCCC(CC)C(=S)N1CCOCC1` (stereo not given) it is -9.25% (inactive); for `Nc1ccc2[nH]cc(CCC(=O)O)c2c1` it is 18.5% (inactive). Regarding `O=C1c2c(nc3ccccc3c2-c2ccccc2)CN1Nc1ccccc1`, the growth inhibition is -19.4% (inactive). To `NC(=O)c1cc(Br)ccc1O` belongs 17.2% (inactive). To `C1CC(CCN2CCOCC2)CCN1` belongs -8.45% (inactive); to `COc1ccc(C(=O)C(C)C(O)C(=O)O)c(O)c1C` (stereo not given), 9.15% (inactive); to `N#CC(=O)Nc1ccc(Cl)c(Cl)c1`, 0.4% (inactive). To `Cc1ccccc1C(=O)NNC(=O)c1cccc2ccccc12` belongs 6.95% (inactive).

Take `CC(C)(C)C1CCC2c3c([nH]c4ccccc34)C3C(=O)N(c4ccc(Cl)cc4)C(=O)C3C2C1` (stereo not given): the growth inhibition was -13.2% (inactive). To `O=C1C(=C(c2ccc([N+](=O)[O-])cc2)N2CCOCC2)C(=O)c2ccccc21` belongs 10.3% (inactive); to `Clc1c(-c2ccccc2)oc2nc3ccccc3nc12`, 26.2% (inactive); to `CC(NC(=O)C(CC(=O)OCc1ccccc1)NC(=O)OCc1ccccc1)c1ccccc1` (stereo not given), -1.3% (inactive). The figure for `CCC(C)(O)C(C)(O)CC` (stereo not given) is -8.8% (inactive). The figure for `Cc1nc2ccccc2c(=O)n1NC(=O)c1ccccc1O` is 17.1% (inactive); for `COC1(C)CCC2(O)C(=O)OC3C(O)COC32O1` (stereo not given) it is -4.55% (inactive). For the compound `CCOC(=O)c1ccc(NC(=S)NC(=O)c2cccc([N+](=O)[O-])c2)cc1`, the growth inhibition is 15.2% (inactive). To `C=CCOc1ccc(S(=O)(=O)c2ccc(OCC=C)cc2)cc1` belongs -4.35% (inactive); to `COc1cccc2c(Cl)c3ccc(Cl)cc3nc12`, 15.8% (inactive).

As to `CCN(CC)Cc1ccccc1CO`, the growth inhibition was 0.5% (inactive). The figure for `NC(=O)NNC(=O)NC12CC3CC(CC(C3)C1)C2` is 21.6% (inactive); for `CCCCCCC(=O)OCC` it is 14.2% (inactive); for `CCCCCCCCCCCCCCCCN` (tested in a mixture with another compound) it is 17.4% (inactive). Turning to `Cc1c2c(cc3c1[nH]c1ccccc13)C(=O)c1ccccc1C2=O`, the growth inhibition is 83.3% (active).

`O=C1c2cc3c(cc2C(=O)c2[nH]c(=O)ccc21)CCCC3`: the growth inhibition was 35.6% (inactive). To `COc1cc2c3c(c1)[nH]c(=S)n3C(=O)CS2` belongs -40.9% (inactive); to `Cc1cc([N+](=O)[O-])cnc1Cl`, -16.8% (inactive); to `Clc1ccccc1/C=C(/c1ccccc1)c1ccccn1`, 15.8% (inactive).

On to `Nc1cnc(Nc2cccc3ccccc23)o1`, for which the growth inhibition was -15.7% (inactive).

On to `S=c1[nH]c2ccccc2n2cccc12`, for which the growth inhibition was 19.2% (inactive). To `c1ccc(CCc2nccc3ccccc23)cc1` belongs 1.1% (inactive); to `N#C/C(=C\Nc1ccccn1)C(=O)c1ccco1`, -3.05% (inactive); to `CC/C(CC(=O)CCC(=O)Nc1ccccc1[N+](=O)[O-])=N/NC(=O)C[n+]1ccccc1`, -12.7% (inactive).
